From PubChem
Dicer processing: inhibitors of human Dicer processing of pre-microRNA. cat-ELCCA pre-miR-21 Dicer processing, chemiluminescence; stronger effect = higher value. z-score at 25 µM. 47,000 tested, 6% active; in the data active = z-score above about 3, passing the limit was not always enough;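 note: plate controls were vehicle for no effect and no enzyme for full effect; higher signal means more uncleaved substrate so more Dicer inhibition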
The depositor's hits bear a star. Shown is part of a subset that was picked to be rich in hits.

SMILES | Dicer processing
COc1ccc(C2CC(=O)C3=C(C2)Nc2ccccc2NC3c2cccc3ccccc23)cc1 (stereo unspecified) | -1.4
O=C(NCc1cccnc1)c1nn2c(C(F)(F)F)cc(-c3ccc(F)cc3)nc2c1Cl | 3.1*
CSc1c(-c2ccccc2)c(N)nn1S(=O)(=O)c1ccccc1 | 1.1
Cc1cc(Br)ccc1NC(=O)C1Sc2nnc(C)n2NC1c1ccccc1 (stereo unspecified) | 0.34
CCN(CCS(=O)(=O)c1ccccc1)S(=O)(=O)c1ccc(C)cc1 | 4.5*
CC(C)CNc1nc2c(c(=O)[nH]c(=O)n2C)n1C(C)C | 0.88
Cc1cc(C)c(NC(=S)NC(C)(C)C)c(C)c1 | 0.01
CCc1ccc(CC)c(S(=O)(=O)Nc2ccc3oc(=O)sc3c2)c1 | 7.8*
Cc1ccc(C(C)C)c(OCCSc2ncnc3nc[nH]c23)c1 | -0.81
FC(F)(F)c1nnc(Nc2ccc(Cl)cc2)s1 | 7.3*
O=c1c2c(-c3ccc(-c4ccccc4)cc3)csc2ncn1-c1ccccc1 | 0.15
CCn1c(N2CCCCC2)nc2c1c(=O)[nH]c(=O)n2C | 0.06
NS(=O)(=O)c1ccccc1Sc1ccccc1C(=O)O | 0
CCOC(=O)CN(C(=O)COc1nc(-c2ccccc2)cc(C)c1C#N)c1ccccc1C | 3.5*
CCc1ccc2[nH]c(C(=O)NCc3cc(Cl)ccc3Cl)cc2c1 | -4.1
Cc1cc(C)c2c(c1)-c1cc(C)nn1C(c1sccc1C)N2 (stereo unspecified) | 0.02
C=CCn1c(-c2sc3nnc(-c4ccccc4)c(-c4ccccc4)c3c2N)n[nH]c1=S | 1.8
N#Cc1c2c(c(NCCCO)n3c1nc1ccccc13)CCC2 | 0.69
O=C1c2oc3ccccc3c(=O)c2C(c2cccc(Oc3ccccc3)c2)N1c1ccccn1 (stereo unspecified) | 4.3*
CCCOc1ccc2nc(NC(=O)OC)sc2c1 | 1.3
O=C1CSC(c2ccc(Cl)c(Cl)c2)N1 (stereo unspecified) | -0.87
CCS(=O)(=O)N1CCN(CC2CC=CCC2)CC1 (stereo unspecified) | 3.7*
COc1ccc(/C=N/O)cc1OC1CCCC1 | 1.3
CCOC(=O)c1ccc(NC(=S)NC)cc1 | 0.87
COc1ccc2cc(-c3ccn[nH]3)ccc2c1 | -1.1
SMILES | Dicer processing
NCCc1nnc(SCc2ccccc2Cl)o1 | 0.34
COc1ccccc1-c1nn(-c2cccc(C(F)(F)F)n2)c(=O)o1 | -0.1
CCSc1nnc(NC(=O)c2ccncc2)s1 | 2
O=C(c1cccs1)c1cn(CCOc2ccc(F)cc2)c2ccccc12 | 3.5*
Cc1ccc(S(=O)(=O)Nc2nc3cc(C)c(C)cc3s2)cc1 | -1.5
CSc1nc2ccccc2c(=O)n1CC(=O)C(C)(C)C | 1.5
O=C(c1ccncc1)N(c1cc2sc(=O)oc2c2ccccc12)S(=O)(=O)c1cccs1 | -5.5
O=S(=O)(NNc1c(Cl)cccc1Cl)c1ccc(Cl)c(Cl)c1 | 2.1
CN(C)c1ccc(C2Nc3cc(Cl)ccc3O2)c(Cl)c1 (stereo unspecified) | 1.8
CSc1nc(-c2cc(Cl)cc(Cl)c2)nn1C(=O)N(C)C | 0.11
CSc1cccc(NC(=O)CN(c2ccccc2)S(=O)(=O)N(C)C)c1 | -1.7
CCOC(=O)C(C(=O)NCC1CCCO1)C1CCCCC1 (stereo unspecified) | 4*
COc1ccc(-c2noc(-c3cccc4ccccc34)n2)cc1 | -0.04
COc1cc(NC(=S)Nc2cccc(C)n2)c(OC)cc1Cl | -0.1
CC1(C)OC(=O)C(=Cc2ccc[nH]2)C(=O)O1 | 1.2
CCCCOc1cccc(C2c3c(oc4ccccc4c3=O)C(=O)N2c2ccccn2)c1 (stereo unspecified) | 3.2*
O=C1OC(c2ccccc2)=N/C1=C/c1cccs1 | -0.63
COc1ccc(C2Nc3ccc4ccccc4c3C3=C2C(=O)CC(C)(C)C3)c(OC)c1 (stereo unspecified) | 0.92
CCOc1ccc(C(=O)CC2(O)C(=O)N(CCc3ccccc3)c3ccc(Br)cc32)cc1 (stereo unspecified) | 1.8
O=C(Cn1nnc2sc3c(c2c1=O)CCCC3)Nc1ccc(F)c(Cl)c1 | 3.6*
CCOC(=O)c1c(O)c(O)c(C(=O)OCC)n1-c1ccccc1 | -0.94
O=c1nc(-c2ccc(Cl)cc2)oc2ccccc12 | 0.94
Cc1cc(Cl)ccc1Oc1ncccc1N | -2.9
Nc1nc2c(-c3ccccc3)c(C(F)(F)F)sc2s1 | 4.2*
CNC(=O)c1cccc2cccc(Sc3ccccc3C(=O)O)c12 | 25*
SMILES | Dicer processing
Clc1ccc2c(c1)C1C=CCC1C(c1ccccc1)N2 (stereo unspecified) | 23
C=CCSc1nc2ccccc2c(=O)n1CC(=C)C | -0.33
CCn1c2ccccc2c2cc([N+](=O)[O-])ccc21 | -0.68
CCOc1cc(C2C(C#N)=C(N)Oc3n[nH]c(C)c32)ccc1O (stereo unspecified) | -5
CCc1ccc(CN2CCN(S(C)(=O)=O)CC2)cc1 | 3.7*
COc1cccc2c1OC(c1cccnc1)N1N=C(c3ccccc3O)CC21 (stereo unspecified) | -0.4
C#CCOC(=O)NC(=O)c1c(-c2ccc(Cl)cc2)nn(C)c1SC | -1.9
CSc1nnc(SC)n1CCNC(=O)c1cccc(Cl)c1 | -0.27
Cc1[nH]c2ccccc2c1C(=O)CSc1nccn1C | -0.74
CCOC(=O)Nc1c(C(=O)OCC)[nH]c2ccc(OC)cc12 | 5.2*
CSc1sc(-c2ccnc(SCC(N)=O)n2)c(-c2ccccc2)c1C#N | 1.3
CCN(CC)CCNc1nc2c(c(=O)n(C)c(=O)n2C)n1Cc1ccc(Cl)c(Cl)c1 | -0.88
O=C(CSc1nccc(-c2cccs2)n1)c1cc(-c2ccc(Cl)c(Cl)c2)no1 | 4*
CCN1C(=O)C2(/C(=C(/O)c3ccccc3)C(=O)C(=O)N2CCN2CCOCC2)c2ccccc21 (stereo unspecified) | 1
CC1(C)Cc2c(C#N)c(SCc3ccccc3)nc(N3CCOCC3)c2CO1 | -1.2
C=C(C)c1cccc(C(C)(C)NC(=O)NCCc2ccccc2)c1 | 1.2
N#C/C(=N\Nc1cc(C(F)(F)F)cc(C(F)(F)F)c1)S(=O)(=O)c1cccs1 | 0.92
Cc1oc(-c2ccc(Cl)cc2)cc1C(=O)/C(C#N)=C/Nc1ccc(Cl)cc1 | -0.87
CC1(C)Cc2nc3sc4c(NCC5CCCO5)ncnc4c3cc2CO1 (stereo unspecified) | 5.7*
COc1ccccc1N1C(=O)C2C3c4ccccc4C(c4ccccc43)C2C1=O (stereo unspecified) | -0.08
O=S1(=O)CCC(N2COc3c(cc(Cl)c4cccnc34)C2)C1 (stereo unspecified) | -1.3
C=CCn1c2ccccc2c2nnc(SCC(=O)Nc3c(C)n(C)n(-c4ccccc4)c3=O)nc21 | 0.96
Clc1ccccc1Cc1cn2cc(-c3ccccc3)nc2s1 | 4.1*
COC(=O)C1c2ccccc2Oc2ccccc21 | -0.31
O=C(O)c1ccccc1SC(C[N+](=O)[O-])c1ccc2ccccc2c1 (stereo unspecified) | -1.6
SMILES | Dicer processing
Cc1ccc(S(=O)(=O)N2CCN(Cc3ccc4c(c3)OCO4)CC2)cc1 | 7.4*
CC1CCC2C(=O)N(c3cccc4ccccc34)C(=O)C2C1 (stereo unspecified) | 0.07
CCOC(=O)c1sc(SC)c(S(C)(=O)=O)c1N | -0.95
CC(C)(C)c1ccc(Oc2coc3cc(O)ccc3c2=O)cc1 | -1.3
Cc1ccc(-n2nnnc2-c2cnc3cc(Cl)ccc3c2N)cc1 | -0.44
CC(C)S(=O)(=O)c1csc(NC(=O)Nc2ccc(C(F)(F)F)cc2)c1 | 2.2
Brc1ccc(CSc2nnc([C@@H]3CCCN3)o2)cc1 | -1.5
O=C(COc1ccc(Cl)cc1)NC1CCSC1=O (stereo unspecified) | 0.2
CN(C)c1ccc(C2Nc3cccc4cccc(c34)N2)cc1 | 0.05
CC(C)CNC(=S)NC(=O)c1csc([N+](=O)[O-])c1 | 1.1
CC1(C)SC(c2ccc(F)cc2)N[C@H]1C(=O)O (stereo partly specified) | -1.1
